Data taken from the supplement of paper PMC7724964.

T1: ARID4A 568-634 Tudor-knot (domain begin residue: 568, domain end residue: 634), P29374
T1 chain: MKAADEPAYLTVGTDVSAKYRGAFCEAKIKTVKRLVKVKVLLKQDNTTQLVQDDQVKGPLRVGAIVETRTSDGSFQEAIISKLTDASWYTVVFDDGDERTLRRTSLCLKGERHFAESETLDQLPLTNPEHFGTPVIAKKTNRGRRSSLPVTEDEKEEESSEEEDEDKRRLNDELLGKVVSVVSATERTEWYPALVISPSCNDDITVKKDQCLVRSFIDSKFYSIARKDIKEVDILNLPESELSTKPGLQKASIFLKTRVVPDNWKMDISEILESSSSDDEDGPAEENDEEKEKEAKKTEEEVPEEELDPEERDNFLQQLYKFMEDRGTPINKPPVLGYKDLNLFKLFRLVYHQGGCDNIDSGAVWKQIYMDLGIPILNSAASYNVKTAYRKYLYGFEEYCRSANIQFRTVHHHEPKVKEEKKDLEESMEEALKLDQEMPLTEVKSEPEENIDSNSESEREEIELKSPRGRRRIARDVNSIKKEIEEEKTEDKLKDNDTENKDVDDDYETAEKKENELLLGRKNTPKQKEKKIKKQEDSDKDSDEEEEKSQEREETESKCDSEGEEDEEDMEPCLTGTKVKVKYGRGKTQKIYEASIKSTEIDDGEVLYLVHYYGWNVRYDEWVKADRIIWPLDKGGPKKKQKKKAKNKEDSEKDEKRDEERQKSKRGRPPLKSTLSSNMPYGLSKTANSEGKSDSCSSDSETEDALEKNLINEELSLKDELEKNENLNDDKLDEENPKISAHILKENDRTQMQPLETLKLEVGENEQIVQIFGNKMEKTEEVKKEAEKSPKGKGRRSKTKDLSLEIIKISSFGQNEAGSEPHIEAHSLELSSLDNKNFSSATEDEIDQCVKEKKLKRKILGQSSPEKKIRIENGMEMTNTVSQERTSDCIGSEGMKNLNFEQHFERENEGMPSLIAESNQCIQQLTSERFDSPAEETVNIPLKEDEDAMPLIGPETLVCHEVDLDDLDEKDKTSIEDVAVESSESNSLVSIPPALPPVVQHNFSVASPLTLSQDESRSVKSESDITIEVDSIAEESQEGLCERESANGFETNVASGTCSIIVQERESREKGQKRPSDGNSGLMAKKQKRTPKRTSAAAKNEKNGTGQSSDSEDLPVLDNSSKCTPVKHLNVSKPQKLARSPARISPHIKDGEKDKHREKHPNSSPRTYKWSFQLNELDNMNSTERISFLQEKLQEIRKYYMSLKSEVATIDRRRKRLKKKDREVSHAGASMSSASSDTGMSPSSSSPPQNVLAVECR

T2: LBR 1-67 LBR_tudor (domain begin residue: 1, domain end residue: 67), Q14739
T2 chain: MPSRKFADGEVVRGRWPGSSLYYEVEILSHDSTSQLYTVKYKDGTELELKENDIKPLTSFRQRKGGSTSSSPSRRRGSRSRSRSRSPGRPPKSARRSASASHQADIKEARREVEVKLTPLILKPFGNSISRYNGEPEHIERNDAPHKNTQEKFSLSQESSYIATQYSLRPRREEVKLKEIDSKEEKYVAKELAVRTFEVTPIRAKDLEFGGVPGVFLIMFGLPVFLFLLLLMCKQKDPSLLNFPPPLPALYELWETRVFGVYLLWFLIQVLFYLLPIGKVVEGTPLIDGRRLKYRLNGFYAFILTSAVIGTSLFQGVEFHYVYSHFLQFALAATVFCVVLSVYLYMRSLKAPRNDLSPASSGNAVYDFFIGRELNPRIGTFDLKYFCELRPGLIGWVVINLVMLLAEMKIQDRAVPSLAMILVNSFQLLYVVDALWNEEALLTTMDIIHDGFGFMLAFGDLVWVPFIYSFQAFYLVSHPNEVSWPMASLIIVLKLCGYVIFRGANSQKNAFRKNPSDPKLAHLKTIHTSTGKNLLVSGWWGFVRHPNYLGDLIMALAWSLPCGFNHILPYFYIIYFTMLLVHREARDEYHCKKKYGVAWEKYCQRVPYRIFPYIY

T3: SND1 650-910 TUDOR+SNase (domain begin residue: 650, domain end residue: 910), Q7KZF4
T3 chain: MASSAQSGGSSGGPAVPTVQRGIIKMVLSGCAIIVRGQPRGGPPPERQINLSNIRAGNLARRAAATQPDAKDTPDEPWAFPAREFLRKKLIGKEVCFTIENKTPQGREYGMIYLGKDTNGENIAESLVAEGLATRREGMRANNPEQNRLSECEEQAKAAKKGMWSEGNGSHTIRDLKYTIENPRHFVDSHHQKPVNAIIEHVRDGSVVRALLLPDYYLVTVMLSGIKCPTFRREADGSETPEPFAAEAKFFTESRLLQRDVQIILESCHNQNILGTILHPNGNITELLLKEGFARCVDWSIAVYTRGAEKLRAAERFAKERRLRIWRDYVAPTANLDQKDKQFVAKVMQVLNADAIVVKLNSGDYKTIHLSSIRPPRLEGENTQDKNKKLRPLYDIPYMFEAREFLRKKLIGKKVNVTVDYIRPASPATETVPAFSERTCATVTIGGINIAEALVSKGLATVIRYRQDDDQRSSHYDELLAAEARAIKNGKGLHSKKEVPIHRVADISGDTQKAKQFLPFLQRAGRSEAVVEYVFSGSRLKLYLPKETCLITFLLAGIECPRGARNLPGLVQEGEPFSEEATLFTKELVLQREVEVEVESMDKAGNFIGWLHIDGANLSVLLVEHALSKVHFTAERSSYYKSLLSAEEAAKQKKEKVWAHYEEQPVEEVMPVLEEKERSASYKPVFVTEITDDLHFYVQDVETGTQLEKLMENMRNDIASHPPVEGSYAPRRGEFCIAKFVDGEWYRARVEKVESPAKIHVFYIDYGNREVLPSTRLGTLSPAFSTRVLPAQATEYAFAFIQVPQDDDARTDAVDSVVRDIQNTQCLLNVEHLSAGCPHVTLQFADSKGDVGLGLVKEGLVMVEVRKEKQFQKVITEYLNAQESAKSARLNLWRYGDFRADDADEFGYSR

T4: TDRD1 261-449 TUDOR (domain begin residue: 261, domain end residue: 449), Q9BXT4
T4 chain: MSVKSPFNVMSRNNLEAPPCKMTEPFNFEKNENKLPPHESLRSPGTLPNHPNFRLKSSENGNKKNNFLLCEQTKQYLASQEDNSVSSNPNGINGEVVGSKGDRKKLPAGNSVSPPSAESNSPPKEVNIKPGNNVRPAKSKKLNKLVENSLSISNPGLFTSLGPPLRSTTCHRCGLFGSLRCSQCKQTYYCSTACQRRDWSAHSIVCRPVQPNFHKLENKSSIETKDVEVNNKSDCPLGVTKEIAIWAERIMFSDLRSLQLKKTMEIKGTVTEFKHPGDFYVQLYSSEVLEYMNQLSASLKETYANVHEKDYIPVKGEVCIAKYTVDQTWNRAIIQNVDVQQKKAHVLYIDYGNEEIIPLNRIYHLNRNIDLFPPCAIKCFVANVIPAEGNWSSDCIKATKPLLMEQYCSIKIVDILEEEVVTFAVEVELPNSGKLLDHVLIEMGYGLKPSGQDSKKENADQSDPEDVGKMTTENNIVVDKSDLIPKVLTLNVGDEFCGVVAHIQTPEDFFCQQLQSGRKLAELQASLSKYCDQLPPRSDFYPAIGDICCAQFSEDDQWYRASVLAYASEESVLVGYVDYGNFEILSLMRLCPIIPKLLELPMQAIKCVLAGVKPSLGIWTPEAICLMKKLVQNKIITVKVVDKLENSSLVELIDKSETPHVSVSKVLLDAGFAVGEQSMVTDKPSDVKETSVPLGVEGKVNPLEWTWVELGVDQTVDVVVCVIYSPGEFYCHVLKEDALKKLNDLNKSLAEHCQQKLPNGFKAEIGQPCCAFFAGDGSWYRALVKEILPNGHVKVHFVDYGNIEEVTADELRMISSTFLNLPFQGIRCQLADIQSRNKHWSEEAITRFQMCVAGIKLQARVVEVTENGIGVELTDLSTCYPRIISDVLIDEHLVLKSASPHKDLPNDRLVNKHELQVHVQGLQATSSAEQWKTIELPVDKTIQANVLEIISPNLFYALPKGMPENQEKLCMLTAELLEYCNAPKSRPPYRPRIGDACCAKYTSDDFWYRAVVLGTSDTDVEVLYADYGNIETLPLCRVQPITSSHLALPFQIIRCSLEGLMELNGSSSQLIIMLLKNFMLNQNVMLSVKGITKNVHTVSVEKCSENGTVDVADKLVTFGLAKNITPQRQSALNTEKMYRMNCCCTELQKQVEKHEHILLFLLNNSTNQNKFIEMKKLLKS

T5: ZGPAT 120-268 zf-CCCH+TUDOR (domain begin residue: 120, domain end residue: 268), Q8N5A5
T5 chain: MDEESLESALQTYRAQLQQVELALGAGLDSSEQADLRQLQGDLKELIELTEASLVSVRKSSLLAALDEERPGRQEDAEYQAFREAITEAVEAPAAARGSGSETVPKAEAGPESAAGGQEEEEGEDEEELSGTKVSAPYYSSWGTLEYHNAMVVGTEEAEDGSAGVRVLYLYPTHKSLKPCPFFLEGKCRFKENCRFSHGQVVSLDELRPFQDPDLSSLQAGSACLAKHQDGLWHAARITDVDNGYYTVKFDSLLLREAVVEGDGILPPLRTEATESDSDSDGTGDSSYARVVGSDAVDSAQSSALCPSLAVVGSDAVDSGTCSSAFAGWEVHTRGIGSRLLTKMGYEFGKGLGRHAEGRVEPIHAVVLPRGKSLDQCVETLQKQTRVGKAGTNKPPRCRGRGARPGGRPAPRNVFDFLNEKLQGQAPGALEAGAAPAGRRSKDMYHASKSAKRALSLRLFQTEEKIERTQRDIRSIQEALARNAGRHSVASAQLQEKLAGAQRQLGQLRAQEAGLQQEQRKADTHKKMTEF


Biological target: T1, ARID4A 568-634 Tudor-knot (domain begin …
Test: phage ELISA signal ratio (GST-PRM binding over GST background); higher = stronger binding of peptide-phage to the PRM
Method: (§1)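 Phage-displayed random hexadecapeptides (Cys-free, flanked by invariant Gly linkers, fused to the M13 P8 major coat protein) were selected over 5 rounds against GST-fused human PRM domains. Individual clones from rounds 4-5 were tested by phage ELISA, and positive clones binding the target but not GST were sequenced. Values are the ELISA signal ratio of target over background (GST); the background signal is given separately.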

Q: How did the “phage ELISA signal ratio” value turn out when WGWDEMLNDPEIMRIV was run?
A: The value was 12.7.

Biological target: KMT2C 1055-1137 PHD (domain begin residue: 1055, domain end residue: 1137)
Test: as above
Method: as §1

Q: How did the “phage ELISA signal ratio” value turn out when WGWDEMLNDPEIMRIV was run?
A: The value was 8.35.

Biological target: T2, LBR 1-67 LBR_tudor (domain begin …
Test: as above
Method: as §1

Q: With WGWDEMLNDPEIMRIV as the binder, how does the “phage ELISA signal ratio” value read?
A: The value was 7.63.

Biological target: PAF1 165-376 Paf1 (domain begin residue: 165, domain end residue: 376), Q8N7H5
Test: as above
Method: as §1

Q: Which “phage ELISA signal ratio” value does the source give for WGWDEMLNDPEIMRIV here?
A: The value was 6.83.

Biological target: RBBP8 722-897 SAE2 (domain begin residue: 722, domain end residue: 897), Q99708
Test: as above
Method: as §1

RBBP8 722-897 SAE2 (domain begin residue: 722, domain end residue: 897), Q99708, sequence (Q99708 whole entry): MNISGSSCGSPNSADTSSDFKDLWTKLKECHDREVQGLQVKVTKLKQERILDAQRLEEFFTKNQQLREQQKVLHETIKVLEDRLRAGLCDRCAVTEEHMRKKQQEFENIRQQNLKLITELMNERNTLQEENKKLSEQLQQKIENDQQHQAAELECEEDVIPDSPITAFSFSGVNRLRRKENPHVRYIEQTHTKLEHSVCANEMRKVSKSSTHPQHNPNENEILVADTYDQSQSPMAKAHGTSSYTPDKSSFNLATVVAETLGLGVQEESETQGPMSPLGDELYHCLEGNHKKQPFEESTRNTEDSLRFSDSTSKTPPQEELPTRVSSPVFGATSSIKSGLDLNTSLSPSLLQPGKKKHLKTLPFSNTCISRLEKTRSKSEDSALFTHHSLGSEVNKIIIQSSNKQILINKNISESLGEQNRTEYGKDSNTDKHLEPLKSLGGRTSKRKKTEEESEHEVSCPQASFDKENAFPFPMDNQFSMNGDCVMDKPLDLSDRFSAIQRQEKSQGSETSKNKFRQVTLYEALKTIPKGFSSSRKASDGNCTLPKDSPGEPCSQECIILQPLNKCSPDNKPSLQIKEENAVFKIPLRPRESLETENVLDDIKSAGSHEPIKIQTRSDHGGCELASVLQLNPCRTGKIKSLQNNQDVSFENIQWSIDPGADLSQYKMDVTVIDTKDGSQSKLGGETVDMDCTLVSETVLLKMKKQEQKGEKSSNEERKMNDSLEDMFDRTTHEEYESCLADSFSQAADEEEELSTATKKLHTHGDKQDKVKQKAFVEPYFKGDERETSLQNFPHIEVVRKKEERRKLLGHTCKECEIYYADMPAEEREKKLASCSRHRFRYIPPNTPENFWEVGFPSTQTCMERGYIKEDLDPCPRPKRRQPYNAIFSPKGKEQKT

Q: For WGWDEMLNDPEIMRIV, which “phage ELISA signal ratio” value is on record?
A: Its value is 6.44.

Biological target: SETD1A 2-220 RRM_1 (domain begin residue: 2, domain end residue: 220), O15047
Test: as above
Method: as §1

SETD1A 2-220 RRM_1 (domain begin residue: 2, domain end residue: 220), O15047, sequence (O15047 whole entry): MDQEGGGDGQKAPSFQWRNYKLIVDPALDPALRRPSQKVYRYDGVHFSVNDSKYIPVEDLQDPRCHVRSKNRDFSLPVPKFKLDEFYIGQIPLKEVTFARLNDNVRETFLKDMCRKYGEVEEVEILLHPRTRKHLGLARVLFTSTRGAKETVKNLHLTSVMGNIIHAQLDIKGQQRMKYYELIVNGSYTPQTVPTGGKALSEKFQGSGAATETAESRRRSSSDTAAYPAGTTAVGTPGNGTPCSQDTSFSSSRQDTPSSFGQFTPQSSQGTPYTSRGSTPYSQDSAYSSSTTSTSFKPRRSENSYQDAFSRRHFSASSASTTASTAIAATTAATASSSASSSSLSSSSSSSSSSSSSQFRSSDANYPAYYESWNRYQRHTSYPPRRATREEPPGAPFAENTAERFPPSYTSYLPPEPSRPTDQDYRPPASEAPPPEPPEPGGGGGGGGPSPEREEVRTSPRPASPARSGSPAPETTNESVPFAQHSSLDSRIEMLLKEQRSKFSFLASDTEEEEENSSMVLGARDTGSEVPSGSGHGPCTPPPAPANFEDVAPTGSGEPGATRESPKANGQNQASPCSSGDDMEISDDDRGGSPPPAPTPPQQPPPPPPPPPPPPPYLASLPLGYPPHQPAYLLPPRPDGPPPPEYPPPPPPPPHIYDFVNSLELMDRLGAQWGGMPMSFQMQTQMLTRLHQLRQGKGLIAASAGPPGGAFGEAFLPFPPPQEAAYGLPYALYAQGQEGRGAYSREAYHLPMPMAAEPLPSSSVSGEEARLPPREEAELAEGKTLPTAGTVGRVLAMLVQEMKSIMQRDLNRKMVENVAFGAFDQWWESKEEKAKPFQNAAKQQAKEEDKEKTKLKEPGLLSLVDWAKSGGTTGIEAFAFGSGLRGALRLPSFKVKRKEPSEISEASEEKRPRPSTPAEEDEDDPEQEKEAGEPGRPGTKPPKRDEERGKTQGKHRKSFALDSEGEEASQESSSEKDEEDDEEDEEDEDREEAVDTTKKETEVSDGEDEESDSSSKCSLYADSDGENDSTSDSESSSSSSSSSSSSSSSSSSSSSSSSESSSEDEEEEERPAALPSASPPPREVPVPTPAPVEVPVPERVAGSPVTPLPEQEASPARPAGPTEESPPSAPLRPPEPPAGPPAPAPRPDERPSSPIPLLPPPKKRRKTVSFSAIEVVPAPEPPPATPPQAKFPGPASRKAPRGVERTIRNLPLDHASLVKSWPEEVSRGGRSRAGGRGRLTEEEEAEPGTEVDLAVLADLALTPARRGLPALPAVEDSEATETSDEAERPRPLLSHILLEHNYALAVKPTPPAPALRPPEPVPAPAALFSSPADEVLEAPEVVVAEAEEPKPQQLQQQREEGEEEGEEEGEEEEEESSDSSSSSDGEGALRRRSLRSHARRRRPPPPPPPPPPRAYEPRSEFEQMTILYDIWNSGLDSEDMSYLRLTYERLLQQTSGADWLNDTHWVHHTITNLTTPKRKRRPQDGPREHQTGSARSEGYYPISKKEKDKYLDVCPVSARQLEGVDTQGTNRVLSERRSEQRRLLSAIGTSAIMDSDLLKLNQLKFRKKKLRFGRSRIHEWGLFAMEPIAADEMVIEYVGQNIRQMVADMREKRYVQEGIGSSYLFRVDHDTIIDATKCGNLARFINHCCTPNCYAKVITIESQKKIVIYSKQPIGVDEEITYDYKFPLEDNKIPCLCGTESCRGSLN

Q: How did the “phage ELISA signal ratio” value turn out when WGWDEMLNDPEIMRIV was run?
A: Its value is 7.71.

Biological target: T3, SND1 650-910 TUDOR+SNase (domain begin …
Test: as above
Method: as §1

Q: WGWDEMLNDPEIMRIV was tested. Which “phage ELISA signal ratio” value did it give?
A: Its value is 8.1.

Biological target: T4, TDRD1 261-449 TUDOR (domain begin …
Test: as above
Method: as §1

Q: With WGWDEMLNDPEIMRIV as the binder, how does the “phage ELISA signal ratio” value read?
A: The value was 10.8.

Biological target: T5, ZGPAT 120-268 zf-CCCH+TUDOR (domain …
Test: as above
Method: as §1

Q: WGWDEMLNDPEIMRIV was tested. Which “phage ELISA signal ratio” value did it give?
A: The value was 7.66.
